In the library only some 18% were active in any assay of this set; here they are far more common.
VDR inh: Inhibitors of the vitamin D receptor (VDR): qHTS. Vitamin D3 receptor (Homo sapiens), P11473. VDR-SRC2-3 peptide fluorescence polarization, 2 h. Potency, µM, for inactives: max response, negative = inhibition, usual class: inhibitors. 400,000 tested, 0.93% active. AID 504847, 2011
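The screen uses fluorescence polarization to detect compounds that interfere with recruitment of the SRC2-3 coactivator peptide to VDR; plates are read after 2 h at room temperature.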
TDP1 block: qHTS Assay for Inhibitors of Tyrosyl-DNA Phosphodiesterase (TDP1). Potency, µM (highest dose often 130 µM), inactives show top-dose activity change, negative = inhibition, hits mostly inhibitors. 350,000 tested, 0.28% active. Tyrosyl-DNA phosphodiesterase 1 (Homo sapiens), Q9NUW8. recombinant TDP1, AlphaScreen DNA substrate cleavage; note: nearly all actives have a fitted effect of over 40% in size
Target sequence (Q9NUW8 whole entry, looked up): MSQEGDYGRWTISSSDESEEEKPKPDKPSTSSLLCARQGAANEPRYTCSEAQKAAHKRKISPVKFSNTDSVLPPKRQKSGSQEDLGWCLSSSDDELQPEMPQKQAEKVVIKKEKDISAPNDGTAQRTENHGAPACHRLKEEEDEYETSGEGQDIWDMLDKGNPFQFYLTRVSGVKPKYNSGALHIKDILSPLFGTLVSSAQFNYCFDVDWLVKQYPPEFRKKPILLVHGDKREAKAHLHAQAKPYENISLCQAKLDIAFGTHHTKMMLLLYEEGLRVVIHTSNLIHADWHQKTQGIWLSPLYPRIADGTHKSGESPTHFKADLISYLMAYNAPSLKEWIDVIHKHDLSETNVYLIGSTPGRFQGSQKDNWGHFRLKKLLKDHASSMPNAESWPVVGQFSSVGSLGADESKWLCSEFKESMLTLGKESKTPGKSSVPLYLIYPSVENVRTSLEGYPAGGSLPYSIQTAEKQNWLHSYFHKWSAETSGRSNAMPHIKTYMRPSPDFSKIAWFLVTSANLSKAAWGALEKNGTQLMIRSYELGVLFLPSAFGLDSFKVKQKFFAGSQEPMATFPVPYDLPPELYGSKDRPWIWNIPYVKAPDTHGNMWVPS
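Compounds were preincubated with Tdp1 (1 nM final) for 15 min at room temperature before substrate (15 nM final) started a 5 min reaction; beads (10 ug/ml final) were then added for 10 min before AlphaScreen detection.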
TDP1 cell CPT: qHTS for Inhibitors of human tyrosyl-DNA phosphodiesterase 1 (TDP1): qHTS in cells in presence of CPT; chicken DT40 Tdp1-/-;hTDP1 cells + 20 nM CPT, ATP luminescence, 48 h; Potency, µM (series often up to 46.2 µM), inactives show at the highest dose activity change, negative = growth inhibition, most hits filed as inhibitors; 420,000 tested, 12% active; note: nearly all actives have a fitted effect of over 55% in size
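Chicken DT40 Tdp1-/- cells complemented with human TDP1, 400 cells/well, exposed to compounds plus 20 nM camptothecin for at least 48 h at 37 C; viability read as ATP content by CellTiter-Glo luminescence.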
TDP1 cell noCPT: qHTS for Inhibitors of human tyrosyl-DNA phosphodiesterase 1 (TDP1): qHTS in cells in absence of CPT. DT40 Tdp1-/- hTDP1 cells, no CPT, ATP luminescence, 48 h. Potency, µM (doses to about 46.2 µM), for the others: at the top dose activity change, negative = growth inhibition, actives largely listed as inhibitors. 420,000 tested, 15% active. AID 686978, 2013; note: nearly all actives have a fitted effect of over 55% in size
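Seeded 400 DT40-hTDP1 cells/well (vehicle DMSO, no 20 nM CPT); pinned compounds; ≥48 hr at 37 °C; CellTiter-Glo luminescence as viability measure.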
KAT2A inh: qHTS Assay for Inhibitors of GCN5L2; GCN5L2 HAT assay, ThioGlo1 CoA-SH fluorescence; Potency, µM (titrated, usually from 58.9 µM), inactives show top-dose activity change, negative = inhibition, usual class: inhibitors; 390,000 tested, 0.21% active; AID 504327, 2011
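Titration-based screen in which CoA formation is detected via maleimide probe ThioGlo1 (50uM) turning fluorescent on thiol reaction; substrates H3(1-25) 75uM and acetyl-CoA 70uM, GCN5L2 20nM, 20 min incubation at room temperature.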
PLK1 PBD block: qHTS for Inhibitors of PLK1-PDB (polo-like kinase 1 - polo-box domain): Primary Screen | 360,000 tested, 2.8% active | AID 720504, 2013 | Plk1 PBD binding of FITC phosphopeptide, fluorescence polarization | Serine/threonine-protein kinase PLK1 (Homo sapiens), P53350 | Potency, µM, inactives show max response, negative = inhibition, most hits filed as inhibitors; note: series mostly up to about 57 µM; nearly all actives have a fitted effect of over 65% in size
* = called active by the depositor; u = inconclusive; x = no result given; ! = repeats disagree; [ ] = remark or other dose. Calls come from the whole dose curve; as a rule, active = well fitted curve in the direction sought with a large enough effect; inconclusive = small, poorly fitted or top-dose-only effect, or another doubt; inactive = no such curve, though single readings can be large; an effect the other way counts as inactive or inconclusive. % is set by controls: 0 for no effect and ±100 for the full control effect; potency is the fitted concentration of half-maximal effect.

SMILES	VDR inh	TDP1 block	TDP1 cell CPT	TDP1 cell noCPT	KAT2A inh	PLK1 PBD block
O=C(NCC(c1cccs1)S(=O)(=O)c1cccs1)c1ccc(F)c(F)c1 (stereo not given)	2.7%	5.2%	u	u	-2.9%	x
CC(C)c1ccc(C2c3c(-c4ccccc4O)n[nH]c3C(=O)N2CCc2ccccc2)cc1 (stereo not given)	-7.6%	2.5%	u	11.6µM*	-0.7%	x
COc1ccc(-c2c(-c3ccccc3OC)oc3ccccc23)cn1	-7.3%	-9.6%	u	u	-6.9%	2.4%
COc1ccc(CN(Cc2cc3ccc(C)cc3[nH]c2=O)Cc2nnnn2C2CCCC2)cc1	0.4%	4.2%	u	18.4µM*	-12.3%	1.1%
COC(=O)c1cccc(NC(=O)CCNC(=O)c2ccco2)c1	-7.2%	1.1%[0.0935 µM]	10.3%	-29.6%	-0.5%	-3.4%
NS(=O)(=O)c1ccc(Nc2nc(-c3ccc(F)cc3)cs2)cc1	6.1%	6.5%	18.4µM*	20.6µM*	-0.3%	5.8%
COc1ccc(-c2nnc(NC(=O)c3ccccc3C)o2)cc1	4.5%	x	16.4µM*	14.6µM*	-15.3%	-13.4%
Cc1ccc(C(C(=O)NCC2CCCO2)N(C(=O)c2snc(C(N)=O)c2N)c2ccc3c(c2)OCCO3)cc1 (stereo not given)	20.0%	11.2%	23.1µM*	-85.8%	-3.8%	-4.6%
COc1cccc(N2CCN(S(=O)(=O)c3cc4c(cc3C)N(C)CCO4)CC2)c1	6.7%	x	u	16.4µM*	u	-15.4%
Cc1ccc(CNC(=O)CCc2nc3cccnc3n2Cc2ccccc2)cc1	-2.8%	1.3%	14.6µM*	u	-3.7%	x
C=C1NN(C(C)C(=O)O)C(=O)N1c1ccc(OCc2ccccc2)cc1 (stereo not given)	x	x	-22.7%	-10.0%	x	x
CC1CCN(CCCCOc2ccc(C(C)(C)C)cc2)CC1	-13.9%	x	23.1µM*	u	-3.0%	0.0%
O=C(CCCn1c(=O)c2ccccc2n(Cc2ccccc2)c1=O)NCc1ccco1	6.9%	-1.8%	11.6µM*	14.6µM*	-17.3%	0.9%
Cc1ccc([C@H]2C(C#N)=C(N)Oc3cc(C)oc(=O)c32)o1	u	-1.3%	16.4µM*	23.1µM*	-17.0%	u
Cc1ccc(C(=O)NCC(c2cccs2)S(=O)(=O)c2cccs2)cc1C (stereo not given)	7.0%	5.2%	11.6µM*	20.6µM*	3.1%	x
CN(CC(=O)Nc1cccc(C(F)(F)F)c1)C1=NS(=O)(=O)c2ccccc21	-3.9%	0.2%	-24.9%	-12.9%	0.2%	3.4%
COc1ccc(Nc2nc(N3CCCC3)nc(N3CCCC3)n2)c(OC)c1	-9.0%	2.0%	u	u	-7.3%	3.6%
CCCCN1CN(Cc2ccccc2)CNC1=S	-7.9%	0.0%	18.4µM*	u	24.3%	-7.1%
CC(=O)c1cccc(NS(=O)(=O)c2cc(-c3onc(C)c3C)ccc2C)c1	4.5%	7.9%	u	-19.9%	21.9%	x
C[C@H](O)[C@@H]1C(=O)N2CCc3c([nH]c4ccccc34)[C@@H]2C[C@@H]1N(C)S(=O)(=O)c1ccccc1	x	x	u	23.1µM*	x	-15.1%
S=c1[nH]c2ccccc2n1CCOc1ccccc1	u	x	-1.9%	-0.4%	-26.8%	18.9µM*
CN1C(=O)C(N=Nc2ccc([N+](=O)[O-])cc2)SC1=S (stereo not given)	-0.7%	x	7.31µM*	6.51µM*	x	13.4µM*
Cc1ccc(-c2cc(C(=O)N3CCN(C(=O)c4ccco4)CC3)[nH]n2)c(C)c1	8.3%	5.2%	-26.9%	-20.0%	-3.4%	0.1%
C=CCC[C@@H](CCCCC)OC(=O)/C=C/[C@@H](O)[C@H](O)C[C@@H](O)CC=C	x	x	u	u	x	-7.1%
CCc1c(C)sc(NC(=O)CN2CCN(C(=O)c3ccco3)CC2)c1C(=O)OC	5.4%	9.0%	18.4µM*	u	-5.9%	-10.2%
SMILES	VDR inh	TDP1 block	TDP1 cell CPT	TDP1 cell noCPT	KAT2A inh	PLK1 PBD block
NC1=CC(=O)C(=O)c2ccccc21	44.7µM*	x	23.1µM*	16.4µM*	x	-21.6%
COc1cc(OC)nc(Nc2nc(C(N)Cc3ccc(Cl)cc3)cs2)n1 (stereo not given)	x	x	23.1µM*	14.6µM*	x	-8.8%
Cc1cccc(C(=O)OCC(=O)c2c(N)n(CC(C)C)c(=O)n(C)c2=O)c1[N+](=O)[O-]	5.3%	x	u	18.4µM*	-4.6%	1.0%
COc1ccc(N2CCN(S(=O)(=O)CCNC(=O)COc3ccccc3F)CC2)cc1	5.1%	5.3%	2.1%	-26.1%	-17.6%	x
CCOc1cc(C(c2c(C)[nH]n(-c3ccccc3)c2=O)c2c(C)[nH]n(-c3ccccc3)c2=O)ccc1O	u	2.2%[12.3 µM]	u	5.17µM*	-3.0%	x
Cc1ccc2oc(-c3ccc(C)c(NC(=O)/C=C/c4ccco4)c3)nc2c1	-18.2%	-7.1%	-19.1%	-24.1%	-7.9%	x
COc1ccc(Br)cc1/C=C\C(=O)NCc1cccnc1	15.8%	5.6%	1.0%	u	-2.0%	-0.9%
CCCCn1ccnc1C(=O)c1cc(S(=O)(=O)N2CCOCC2)ccc1C	-11.3%	5.6%	11.6µM*	10.3µM*	-8.0%	0.1%
CCc1nc2ccc(C(=O)Nc3cc(-c4ccccc4)ccc3OC)cn2c1N(C)Cc1nccs1	x	x	13µM*	9.2µM*	x	-10.4%
O=C(CNC(=O)C1CCCCC1)OCCOc1ccccc1	-18.2%	0.4%	-1.6%	-20.3%	x	x
O=C1c2cccc3cccc(c23)C(=O)N1CCN1CCN(CC(O)COc2ccc3ccccc3c2)CC1 (stereo not given)	-6.5%	5.3%	18.4µM*	10.3µM*	0.4%	-5.4%
COc1ccc(Cc2c(-c3ccc(C)cc3)nc3cc(C)c(Br)c(C)n23)c(C)c1	x	x	2.31µM*	u	x	-8.7%
COc1ccccc1N1C(=O)c2cccc3c(Cl)ccc(c23)C1=O	1.8%	x	u	13µM*	-10.2%	-2.3%

Source: PubChem BioAssay
